Assay outcomes deposited in PubChem by National Center for Advancing Translational Sciences (NCATS).
Compounds with a hit are over-represented: about 21% of the library has one in this group of screens.
NS1 function inh = inhibitors of influenza NS1 protein function | Potency, µM (titrated, usually from 46.1 µM), for inactives: at the top dose activity, positive = more growth | 270,000 compounds, 0.4% hits; calls by dose curve; note: potency is the fitted concentration of half-maximal effect; actives are rising curves; nearly all actives have a fitted effect of over 50% in size
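Compounds were scored for reversing the slow growth caused by influenza A NS1 in S. cerevisiae, measured by optical density at 600 nm. Assay medium contained 2% galactose at pH 6.0; NS1-free yeast of the same strain were the positive control.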
Pf growth 48h = inhibits P. falciparum growth in the first generation, 48 h | P. falciparum luciferase growth in erythrocytes, 48 h | Potency, µM (highest dose often 28.7 µM), for the others: at the top dose activity change, negative = inhibition, most hits filed as inhibitors | 310,000 compounds, 5.9% hits; note: potency is the fitted concentration of half-maximal effect; % is set by controls: 0 for no effect and ±100 for the full control effect
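Luciferase-expressing P. falciparum in infected erythrocytes (2% hematocrit, 0.1% parasitemia final) in RPMI 1640/0.5% Albumax were exposed to compound for 48 hours at 37 C, 5% CO2; growth read as luminescence.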
Shiga inhibitor = inhibitors of Shiga toxin in Vero cells | 290,000 compounds, 9.2% hits | Vero cells, Shiga toxin protein synthesis inhibition reporter | inhibition, % at 38.7 µM | AID 2315; in the data active = inhibition mostly above about 28%, no sharp cut-off; inactive = mostly below about 43%; note: 0% is about no effect
Pf growth 96h = P. falciparum growth inhibition at 96 hour, primary screen for plastid delayed-death inhibitors. Potency, µM (series often up to 28.7 µM), without a hit: top-dose activity change, negative = inhibition, hits mostly inhibitors. P. falciparum luciferase reporter growth, 96 h. AID 504834. 320,000 compounds, 6.9% hits; note: potency is the fitted concentration of half-maximal effect; % is set by controls: 0 for no effect and ±100 for the full control effect
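Two parasite generations (96 h, 37 C, 5% CO2) of compound exposure in infected erythrocytes (0.05% parasitemia, 2% hematocrit). Luciferase-reporter P. falciparum; decreased luminescence indicates inhibited growth, aimed at apicoplast-acting delayed death.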
CHX counter = affects cycloheximide protein synthesis inhibition readout, counter-screen. cell reporter, cycloheximide protein synthesis inhibition counterscreen. max response, %. 300,000 compounds, 12% hits; in the data active = max response mostly above about 13%, no sharp cut-off; inactive = mostly below about 14%; note: read at 38.3 µM for the half of the compounds with a filed dose; 0% is about no effect
* = called active by the depositor; ? = inconclusive; · = no result shown; [ ] = another dose, or the depositor's remark. Unless noted, calls come from the whole dose curve; as a rule, active = well fitted inhibition curve with a large enough effect; inconclusive = small, poorly fitted or top-dose-only effect, or another doubt; inactive = no such curve, though single readings can be large or run the other way.

SMILES | NS1 function inh | Pf growth 48h | Shiga inhibitor | Pf growth 96h | CHX counter
Cc1cccc(NC(=O)c2cc(-c3cc(Cl)ccc3O)n[nH]2)c1 | 1.2% | 2.62µM* | 76.1* | 2.33µM* | 37.3*
C/C(=N\NC(=O)c1nnn(-c2nonc2N)c1-c1ccc2c(c1)OCO2)c1ccccc1 | 20.1% | ? | 2.9 | 14.7µM* | 1.4
CCOc1ccc(CC(=O)Nc2nccs2)cc1 | · | 2.5% | 12.3 | 31.9% | 19.9*
Cc1nc2c(C)cccn2c1/C(O)=C1\C(=O)C(=O)N(CCN(C)C)C1c1ccco1 (stereo unspecified) | -2.0% | 51.8% | -1.4 | 6.7% | 6.1
CN(C)CCNC(=O)c1ccc2c(c1)NC(=O)c1ccccc1S2 | 8.3% | 11.7µM* | -14.5 | ? | 3.0
COc1ccc(S(=O)(=O)NCCCN2CCCC2=O)cc1OC | 14.7% | 75.1% | -4.7 | ? | -3.0
Cc1cc(N2CCOCC2)n2ncc(-c3ccccc3Cl)c2n1 | -11.5% | 84.9% | 87.8* | 200.7% | 40.7*
COc1cc(/C(C)=N/Nc2ccc(C(=O)O)cc2)cc(OC)c1OC | ? | 146.0% | 171.1* | -12.1% | 70.5*
O=C(c1cccc(N2C(=O)C3C4C=CC(C4)C3C2=O)c1)N1CCN(c2ccccc2F)CC1 (stereo unspecified) | 0.7% | ? | -4.5 | 20.2% | -2.9
N#Cc1nn(-c2c(Cl)cc(C(F)(F)F)cc2Cl)c(N)c1S(=O)C(F)(F)F (stereo unspecified) | · | 1.9µM* | -2.0 | -22.8% | -0.2
C[C@H]([C@H](O)c1ccccc1)N(C)C(=O)CN | 1.8% | 30.9% | -3.8 | -8.5% | -1.4
CC(C)CN1C(=O)c2ccc(C(=O)Nc3ccccn3)cc2C1=O | -1.6% | 78.3% | 25.5 | 5.5% | 34.4*
O=C(NC(=S)Nn1cnnc1)c1ccccc1Br | 0.7% | 21.7% | -4.9 | 77.2% | 1.1
N#C/C(=C\c1cccc(Br)c1)C(=O)N1CCCCC1 | -118.8% | 3.5% | -8.6 | 11.5% | 11.2
CN1C[C@@H]2C(c3ccc(Cl)nc3)C3(c4ccccc4)CC2(C3)[C@H]1c1ccccc1 (stereo partly specified) | 6.8% | 9.28µM* | 18.7 | 13.1µM* | -3.7
COc1ccccc1Nc1ncccc1C(=O)NCc1ccccc1 | 0.1% | · | 4.8 | ? | 0.7
CCC(=O)N1CCN(c2ccc(Cl)cc2NC(=O)c2ccc3c(c2)OCCO3)CC1 | -69.4% | ? | -9.2 | 22.6% | 2.1
COc1ccc(NC(=O)C2CCCO2)c(OC)c1 (stereo unspecified) | 7.1% | 34.5% | 18.7 | ? | 0.9
C[n+]1ccn(CC(=O)c2ccc(Br)cc2)c1 | -5.6% | 11.7µM* | 10.5 | 9.28µM* | 3.5
Cc1onc(-c2ccccc2)c1C(=O)Nc1nc(-c2ccc(F)c(F)c2)cs1 | -12.1% | ? | 69.0 | -17.9% | 17.9
O=C(CCCCn1c(=O)c2ccccc2n(Cc2ccccc2)c1=O)NC1CCN(Cc2ccccc2)CC1 | · | 5.86µM* | -6.3 | -10.1% | -2.1
Cc1cc(O)cc2c(=O)c3ccccc3sc12 | · | ? | 131.0* | ? | 42.4*
Oc1cccc(CCC2CCCCN2Cc2cn[nH]c2-c2ccc3c(c2)OCO3)c1 (stereo unspecified) | 7.3% | -19.7% | -8.9 | ? | -2.0
COc1ccccc1CC(=O)N(CCC1=CCCCC1)c1c(N)n(Cc2ccccc2)c(=O)[nH]c1=O | · | -9.4% | · | ? | ·
O=C(/C=C/c1ccc(S(=O)(=O)N2CCOCC2)cc1)NC(=S)Nc1ccc(N2CCOCC2)cc1 | 20.0% | -13.3% | -4.6 | ? | 9.5
SMILES | NS1 function inh | Pf growth 48h | Shiga inhibitor | Pf growth 96h | CHX counter
CCn1c(SCC(=O)Nc2ccc3[nH]c(=O)[nH]c3c2)nc2ccccc21 | · | 17.4% | · | -15.8% | ·
O=[N+]([O-])c1cccnc1NCCc1c[nH]c2ccccc12 | -2.9% | 141.3% | 67.6* | 102.4% | 30.8*
Cc1csc(=S)n1-c1ccccc1 | 14.0% | -14.1% | -17.6 | ? | -1.8
Cc1cc(C)c(NC(=O)CSCc2c(C)noc2C)c(Cl)c1 | · | -4.5% | · | -1.7% | ·
CC1CCCC(C)N1C(=O)CSc1nnc(C2CCCCC2)o1 (stereo unspecified) | -19.6% | 18.4% | 92.5* | · | 46.0*
Clc1ccc(Nc2nc(N3CCOCC3)nc(N3CCOCC3)n2)cc1Cl | 18.2% | ? | 9.2 | 13.1µM* | 0.8
CC(=O)N1CCN(Cc2nc3cc(NC(=O)C4CCCCC4)ccc3n2C)CC1 | 8.4% | -22.8% | -6.6 | 1.85µM* | -3.3
